PubChem BioAssay
Unmarked numbers belong to inactive results. A call without a number means that no potency is given here. For part of these data: Potency and affinity values are given separately. Calls of active or inactive are those of the source. Unless noted, how the calls were made is not given here.

Experiments:
[1] = antimalarial activity against Dd2 strain (AID 2302;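 active means growth inhibition above 50% at the single 2 µM test dose, taken to imply half-maximal potency below 2 µM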); settings: P. falciparum Dd2 in RBCs, LDH growth readout, 72 h; at 2 µM; active compounds read high
[2] = HepG2 cytotoxicity, primary screen, cytotoxicity control for P. falciparum antimalarial project, cell-based, ATP luminescence (AID 2303;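 active means inhibition above 50%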); settings: HepG2 viability, 24-48 h, at 10 µM, active compounds read high
[3] = molecular target: L-lactate dehydrogenase (Plasmodium falciparum (isolate CDC / Honduras)) (UniProt Q27743); assay: PfLDH activity inhibition – cell lysate, 3D7 strain, counter-screen for P. falciparum growth inhibition project (AID 2304); settings: P. falciparum 3D7 crude extract, LDH APAD/NBT absorbance; at 2 µM; active compounds read high
L-lactate dehydrogenase (Plasmodium falciparum (isolate CDC / Honduras)), sequence (Q27743 whole entry, looked up): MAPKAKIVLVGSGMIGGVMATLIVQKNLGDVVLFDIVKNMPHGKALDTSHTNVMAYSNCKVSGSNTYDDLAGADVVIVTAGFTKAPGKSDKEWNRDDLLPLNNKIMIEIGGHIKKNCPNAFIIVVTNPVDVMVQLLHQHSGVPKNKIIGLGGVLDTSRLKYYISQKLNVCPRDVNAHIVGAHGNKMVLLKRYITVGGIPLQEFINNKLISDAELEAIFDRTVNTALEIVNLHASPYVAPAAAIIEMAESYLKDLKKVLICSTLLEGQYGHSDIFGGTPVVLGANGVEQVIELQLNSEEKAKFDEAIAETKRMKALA

[4] = inhibition of 3D7 malaria parasite growth – strain 3D7 (AID 2306); settings: P. falciparum 3D7 erythrocytic growth, LDH absorbance, 72 h; at 2 µM; active compounds read high
[5] = molecular target: Calcium-dependent protein kinase 1 (Plasmodium falciparum (isolate 3D7)) (UniProt P62344); assay: PfCDPK1 kinase inhibitors, biochemical, TCAMS library (AID 1159585; cut-off not given, nearly all actives have IC50 up to about 0.98 µM;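 further: inhibitors leave more ATP so luminescence rises with inhibition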); settings: recombinant PfCDPK1, Kinase-Glo ATP depletion luminescence
Calcium-dependent protein kinase 1 (Plasmodium falciparum (isolate 3D7)), sequence (P62344 whole entry, looked up): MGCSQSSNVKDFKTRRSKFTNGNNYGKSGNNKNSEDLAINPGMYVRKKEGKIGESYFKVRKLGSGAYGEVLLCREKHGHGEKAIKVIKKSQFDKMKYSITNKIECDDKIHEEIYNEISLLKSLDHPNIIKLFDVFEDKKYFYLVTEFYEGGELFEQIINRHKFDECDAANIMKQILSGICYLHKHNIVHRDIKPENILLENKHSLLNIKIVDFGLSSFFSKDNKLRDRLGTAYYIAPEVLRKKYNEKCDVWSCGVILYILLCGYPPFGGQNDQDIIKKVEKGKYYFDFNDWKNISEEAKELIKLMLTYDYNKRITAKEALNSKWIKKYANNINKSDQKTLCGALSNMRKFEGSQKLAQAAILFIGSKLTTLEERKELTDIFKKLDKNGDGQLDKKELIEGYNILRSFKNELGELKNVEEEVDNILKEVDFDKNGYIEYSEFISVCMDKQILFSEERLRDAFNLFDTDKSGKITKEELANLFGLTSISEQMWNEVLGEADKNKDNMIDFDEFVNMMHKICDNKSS

[6] = molecular target: Plasmodium falciparum protein kinase 6 (PK6, PF3D7_1337100) (UniProt Q8IDW1); assay: PfPK6 kinase inhibitors, biochemical, TCAMS library (AID 1159586); settings: recombinant PfPK6, Kinase-Glo ATP depletion luminescence
Plasmodium falciparum protein kinase 6 (PK6, PF3D7_1337100), sequence (Q8IDW1 1-305): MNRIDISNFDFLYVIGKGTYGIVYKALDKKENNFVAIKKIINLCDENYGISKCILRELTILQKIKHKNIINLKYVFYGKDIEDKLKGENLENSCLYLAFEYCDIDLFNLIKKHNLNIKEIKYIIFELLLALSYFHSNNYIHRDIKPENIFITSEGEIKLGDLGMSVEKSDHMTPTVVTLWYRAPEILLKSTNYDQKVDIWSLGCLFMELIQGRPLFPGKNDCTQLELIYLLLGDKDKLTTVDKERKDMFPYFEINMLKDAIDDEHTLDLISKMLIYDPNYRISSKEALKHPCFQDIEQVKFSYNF

[7] = molecular target: Protein kinase 7 (PK7), Plasmodium falciparum 3D7 (PF3D7_0213400) (UniProt Q7YTF7); assay: inhibition of Plasmodium PK7 catalytic activity – biochemical, TCAMS antimalarial set, Kinase-Glo luminescence (AID 1159587); settings: recombinant PfPK7, Kinase-Glo ATP depletion luminescence
Protein kinase 7 (PK7), Plasmodium falciparum 3D7 (PF3D7_0213400), sequence (Q7YTF7 1-343): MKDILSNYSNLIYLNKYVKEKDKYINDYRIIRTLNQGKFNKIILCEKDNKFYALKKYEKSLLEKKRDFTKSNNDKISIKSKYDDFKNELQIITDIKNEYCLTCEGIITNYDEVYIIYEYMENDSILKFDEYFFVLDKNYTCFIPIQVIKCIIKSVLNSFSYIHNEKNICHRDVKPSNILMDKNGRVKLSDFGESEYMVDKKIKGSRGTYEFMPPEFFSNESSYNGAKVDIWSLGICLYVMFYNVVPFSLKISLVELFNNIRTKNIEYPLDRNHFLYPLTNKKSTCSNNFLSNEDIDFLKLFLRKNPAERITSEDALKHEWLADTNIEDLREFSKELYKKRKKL

[8] = molecular target: Calcium-dependent protein kinase 4 (Plasmodium falciparum (isolate 3D7)) (UniProt Q8IBS5); assay: PfCDPK4 kinase inhibitors, biochemical, TCAMS library (AID 1159588; cut-off not given, nearly all actives have IC50 up to about 0.91 µM); settings: recombinant PfCDPK4, Kinase-Glo ATP depletion luminescence
Calcium-dependent protein kinase 4 (Plasmodium falciparum (isolate 3D7)), sequence (Q8IBS5 whole entry, looked up): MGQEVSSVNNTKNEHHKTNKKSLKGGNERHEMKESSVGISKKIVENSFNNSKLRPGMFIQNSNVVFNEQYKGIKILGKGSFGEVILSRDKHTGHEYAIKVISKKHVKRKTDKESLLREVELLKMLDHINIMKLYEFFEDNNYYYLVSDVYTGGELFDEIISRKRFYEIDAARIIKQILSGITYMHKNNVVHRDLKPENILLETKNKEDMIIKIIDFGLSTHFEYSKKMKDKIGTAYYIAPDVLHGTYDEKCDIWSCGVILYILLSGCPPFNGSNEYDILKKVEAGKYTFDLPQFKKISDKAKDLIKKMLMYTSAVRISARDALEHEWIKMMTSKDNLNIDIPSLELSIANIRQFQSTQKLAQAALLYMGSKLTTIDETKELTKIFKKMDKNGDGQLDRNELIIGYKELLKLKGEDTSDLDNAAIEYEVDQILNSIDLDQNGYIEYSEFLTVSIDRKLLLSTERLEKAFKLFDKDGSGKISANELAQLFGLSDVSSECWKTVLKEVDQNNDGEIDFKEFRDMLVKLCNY

SMILES	growth inhibition [1]	inhibition [2]	inhibition [3]	growth inhibition [4]	outcome [5]	outcome [6]	outcome [7]	outcome [8]
Cc1nnsc1C(=O)Nc1ccc(-c2cccc(-c3nc4ccc(F)cc4[nH]3)c2)cc1	27%	44%	2%	96% (active)	inactive	inactive	inactive	inactive
Cc1ccc(CON2C(N)=NC(N)=NC2(C)C)cc1C	88% (active)	64% (active)	-9%	92% (active)	inactive	inactive	inactive	inactive
O=C(NC1CCC1)C1CCN(C(c2ccccc2)c2cc(F)cc(F)c2)CC1 (configuration not stated)	72% (active)	0%	-2%	94% (active)	inactive	inactive	inactive	inactive
CCCn1c(Sc2ccc(C#N)c([N+](=O)[O-])c2)nnc1-c1ccc(OC)cc1	95% (active)	-6%	-2%	94% (active)	inactive	inactive	inactive	inactive
CCCCN(CCCC)C(=NCCCCCCN=C(NC(N)=NCc1ccc(Cl)c(Cl)c1)N(CCCC)CCCC)NC(N)=NCc1ccc(Cl)c(Cl)c1	96% (active)	9%	-7%	100% (active)	inactive	inactive	inactive	inactive
Cc1cc(OCCCN=C(N)c2ccc3ccccc3c2)c(C(C)C)cc1Cl	10%	89% (active)	2%	95% (active)	inactive	inactive	inactive	inactive
O=C(CSc1nc2ccccc2c(=O)n1C1CC1)Nc1cc(C(F)(F)F)ccc1Cl	96% (active)	5%	2%	97% (active)	inactive	inactive	inactive	inactive
O=C(Nc1ccc2oc(-c3ccc(Br)cc3)nc2c1)c1ccc([N+](=O)[O-])o1	21%	9%	2%	92% (active)	inactive	inactive	inactive	inactive
CCCCc1cc(NCc2ccncc2)nc(Nc2cccc(OC)c2)n1	56% (active)	41%	-5%	101% (active)	inactive	inactive	inactive	inactive
O=C(/C=C/c1cccc2c1OCO2)Nc1ccnc2ccncc12	35%	17%	-4%	90% (active)	inactive	inactive	inactive	inactive
FC(F)(F)c1ccc2nc(-c3ccc(-c4cccc(CNCc5ccccc5)c4)cc3)[nH]c2c1	43%	-2%	-5%	100% (active)	inactive	inactive	inactive	inactive
CN(C)CCOc1ccnc2ccc(NC(=O)Cc3ccc(-c4ccncc4)c4ccccc34)cc12	100% (active)	10%	-6%	100% (active)	inactive	inactive	inactive	inactive
CC(=O)Oc1c(C2C=CCCC2)c(OC(C)=O)c2ccccc2c1OC(C)=O (configuration not stated)	79% (active)	10%	7%	95% (active)	inactive	inactive	inactive	inactive
Cc1ccc(NC(=O)c2ccc(CN3CCCN(Cc4cccc(O)c4)CC3)cc2)cc1	31%	39%	-5%	90% (active)	inactive	inactive	inactive	inactive
Fc1ccccc1-c1cc(Nc2ccncc2)nc(-c2cccnc2)n1	89% (active)	91% (active)	3%	103% (active)	inactive	inactive	inactive	inactive
CCCCCCn1c2c(c(=N)c3c1CCC3)CCCC2	76% (active)	31%	4%	99% (active)	inactive	inactive	inactive	inactive
N#CCOc1c(C2CCN(CCCCNC(=O)c3ccc(-c4ccc(C(F)(F)F)cc4)cc3)CC2)ccc2c1CCCC2	48%	59% (active)	4%	97% (active)	inactive	inactive	inactive	inactive
CCCNC(=O)Nc1cc2cc(-c3ccc(CN4CCCC4)cc3)ccc2n2c(C)nnc12	11%	67% (active)	0%	93% (active)	inactive	inactive	inactive	inactive
COC(=O)c1ccc2nc(-c3ccc(C(=O)NCc4ccc(Cl)c(Cl)c4)cc3)[nH]c2c1	3%	1%	-2%	95% (active)	inactive	inactive	inactive	inactive
FC(F)(F)c1cc(C(F)(F)F)c2cc(CNCCCNc3nc4ccccc4[nH]3)[nH]c2c1	99% (active)	99% (active)	0%	100% (active)	inactive	inactive	inactive	inactive

SMILES	growth inhibition [1]	inhibition [2]	inhibition [3]	growth inhibition [4]	outcome [5]	outcome [6]	outcome [7]	outcome [8]
O=C(Nc1ccc(C(=O)OCC2CCCCC2)cc1)N[C@@H](Cc1ccc(O)cc1)C(=O)NC1CCN(Cc2ccc(O)cc2)C1 (some centres not stated)	-4%	6%	-1%	91% (active)	inactive	inactive	inactive	inactive
CC(C)(C)c1ccc2nc(-c3ccc(/C=C/C(=O)NCc4ccc(Cl)c(Cl)c4)cc3)[nH]c2c1	17%	41%	0%	97% (active)	inactive	inactive	inactive	inactive
COc1ccccc1C1CC(c2ccc(C)cc2)=NN1C(=O)c1ccccc1 (configuration not stated)	45%	37%	-5%	98% (active)	inactive	inactive	inactive	inactive
COc1ccc(NC(=O)/C=C/c2ccc(Cl)c(C(F)(F)F)c2)cc1OCCN(C(C)C)C(C)C	28%	18%	-1%	95% (active)	inactive	inactive	inactive	inactive
CC(C)c1ccc(CN2CCC(NC(=O)c3ccc(-c4cccc(F)c4)s3)CC2)cc1	12%	47%	3%	83% (active)	inactive	inactive	inactive	inactive
CCCCCCCCc1c(C)[nH]c(C)c(Br)c1=O	92% (active)	-5%	7%	96% (active)	inactive	inactive	inactive	inactive
CCC(CC)N1CCN(CC(=O)Nc2ccc([N+](=O)[O-])cc2C(=O)Nc2cccc(OC)c2)CC1	35%	35%	0%	100% (active)	inactive	inactive	inactive	inactive
O=C(Nc1ccc(N2CCN(Cc3ccccc3Cl)CC2)cc1)c1ccc([N+](=O)[O-])o1	67% (active)	100% (active)	-4%	91% (active)	inactive	inactive	inactive	inactive
Nc1ccc(-c2ccc(NC(=O)Nc3cc(C(F)(F)F)ccc3F)cc2)cn1	39%	-6%	-9%	99% (active)	inactive	inactive	inactive	inactive
COc1ccc2nccc([C@@H](O)CN3CCC(NCc4nc5cc(F)c(F)cc5[nH]4)CC3)c2c1	36%	12%	-1%	96% (active)	inactive	inactive	inactive	inactive
CCOc1cc(CNCCCCCCNCc2cc(OCC)c(OCC)c3ccccc23)c2ccccc2c1OCC	99% (active)	100% (active)	2%	101% (active)	inactive	inactive	inactive	inactive
Cc1cc(=O)c(-c2ccc(Oc3ccc(C(F)(F)F)cc3)cc2)c(C)n1O	78% (active)	18%	0%	94% (active)	inactive	inactive	inactive	inactive
O=S(=O)(Nc1cccc(CCN2CCCCC2CCN2CCCC2)c1)c1ccc2ccccc2c1 (configuration not stated)	40%	22%	-2%	91% (active)	inactive	inactive	inactive	inactive
Cc1noc(C)c1-c1ccc2c(Nc3ccccc3N3CCOCC3)c(C(=O)NCc3ccccc3)cnc2c1	6%	23%	-2%	91% (active)	inactive	inactive	inactive	inactive
CC(CCc1ccc(OCc2ccccc2)cc1)NCC(O)c1ccccc1 (configuration not stated)	72% (active)	9%	-1%	86% (active)	inactive	inactive	inactive	inactive
Cc1cc(NCCC(=O)Nc2ccccc2)nc(NCC2CCCCC2)n1	62% (active)	14%	3%	100% (active)	inactive	inactive	inactive	inactive
Cc1ccc(-c2cc3nc4c(c(NCCCn5ccnc5)n3n2)CCC4)cc1	21%	22%	-2%	94% (active)	inactive	inactive	inactive	inactive
COc1cc(C(C)C)ccc1C1CCN(CCCCNC(=O)c2ccc(NC(=O)c3ccc(Cl)cc3)cc2)CC1	99% (active)	100% (active)	3%	98% (active)	inactive	inactive	inactive	inactive
O=C(Nc1ccc(Cl)cc1)Nc1cccc(CCNCc2ccccc2)c1	12%	16%	6%	101% (active)	inactive	inactive	inactive	inactive
